Laboratory results taken from PubChem BioAssay.
The source made the active and inactive calls. Unless noted, how the calls were made is not given here.

How the values were obtained:
[1] = test system: Wnt5a (protein binding on small-molecule microarray); experiment: small molecules binding Wnt5a protein – biophysical, small-molecule microarray, 635/667 nm fluorescence, primary screen (AID 1142); conditions: 635 nm fluorescence, higher = more signal;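 further: fluorescence read at 667 nm with signal to noise per printed feature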
[2] = ATP-based viability of Huh7 replicon cells – cell-based, CellTiter-Glo luminescence, basal, 48 h, cytotoxicity control for HCV replication inhibitor project, primary screen (AID 1143); conditions: higher = more signal, called active from +8 up or from −8 down;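 further: Huh7 hepatoma cells carrying a hepatitis C replication reporter with no stimulus; test concentration not given here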
[3] = Pseudomonas biofilm growth suppression – PAO1 strain, BacTiter-Glo luminescence, LB-PBS, primary screen (AID 1144); conditions: P. aeruginosa PAO1 biofilm, 12 h, higher = more signal
[4] = basal CRE-LacZ reporter activity in PC12 – cell-based, unstimulated, primary screen (AID 1145); conditions: no forskolin, luminescence, 4.5 h, higher = more signal, called active from +8 up or from −8 down
[5] = forskolin-driven CRE-LacZ activity in PC12 – cell-based, CRE-LacZ reporter, forskolin-stimulated, primary screen (AID 1146); conditions: luminescence, 4.5 h, higher = more signal, called active from +8 up or from −8 down;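 further: PC12 cells with 6xCRE LacZ reporter stimulated by forskolin 10 µM; beta-galactosidase reporter signal reflecting CREB driven transcription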
[6] = target: Streptavidin (Streptomyces avidinii) (UniProt P22629); experiment: compounds binding control protein streptavidin – biophysical, small-molecule microarray, 635/667 nm fluorescence, artefact control for SMM compound annotation, primary screen (AID 1147); conditions: higher = more signal;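 further: signal reflects streptavidin binding to arrayed compounds as a control protein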
Streptavidin (Streptomyces avidinii), sequence (P22629 whole entry, looked up): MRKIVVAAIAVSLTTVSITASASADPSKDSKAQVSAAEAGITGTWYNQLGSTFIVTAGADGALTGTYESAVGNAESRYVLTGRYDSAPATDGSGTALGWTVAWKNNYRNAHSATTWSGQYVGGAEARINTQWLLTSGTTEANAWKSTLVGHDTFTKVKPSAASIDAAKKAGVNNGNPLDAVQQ

[7] = probe aInhba binding on compound microarray – biochemical, small-molecule microarray, 635/667 nm fluorescence, primary screen (AID 1148); conditions: higher = more signal;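 further: score merges 667nm spot fluorescence with signal-to-noise for antibody binding to printed compounds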
[8] = target: Torsin-1A (Homo sapiens) (UniProt O14656); experiment: TOR1A wild-type binding on microarray – cell lysate, small-molecule microarray, lysate, 635/667 nm, primary screen (AID 1149); conditions: COS7 hTOR1A-WT lysate, 635 nm fluorescence, higher = more signal
Torsin-1A (Homo sapiens), sequence (O14656 whole entry, looked up): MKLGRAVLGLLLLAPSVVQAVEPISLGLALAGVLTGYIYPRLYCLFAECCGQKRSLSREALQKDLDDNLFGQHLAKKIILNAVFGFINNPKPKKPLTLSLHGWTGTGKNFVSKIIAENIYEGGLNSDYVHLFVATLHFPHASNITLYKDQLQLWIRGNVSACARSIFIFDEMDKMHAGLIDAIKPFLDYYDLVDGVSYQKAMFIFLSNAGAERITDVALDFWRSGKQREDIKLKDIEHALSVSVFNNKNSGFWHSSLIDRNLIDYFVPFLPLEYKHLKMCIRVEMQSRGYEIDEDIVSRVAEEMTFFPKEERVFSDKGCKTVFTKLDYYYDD

[9] = target: Torsin-1A (Homo sapiens) (UniProt O14656); experiment: torsin A mutant lysate binding on microarrays – cell lysate, small-molecule microarray, COS7 lysate, 635/667 nm fluorescence, primary screen (AID 1150); conditions: COS7 hTOR1A mutant lysate, 635 nm fluorescence, higher = more signal;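 further: score pools 667 nm emission and signal to noise measuring lysate protein binding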
[10] = test system: Sonic hedgehog protein (Shh); experiment: Sonic hedgehog microarray binding compounds – biochemical, small-molecule microarray, 635/667 nm fluorescence, primary screen (AID 1151); conditions: 635 nm fluorescence, higher = more signal;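 further: Shh protein binding to compounds spotted on small-molecule microarray slides; score combines spot fluorescence intensity with signal-to-noise across triplicate slides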
[11] = optical density shifts of acrAB sulA E. coli – strain DRC41, OD650, 48 h, E. coli filamentation inducer project, primary screen (AID 1152); conditions: higher = more signal, called active from +8 up or from −8 down;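 further: E. coli MC1000 strain DRC41 lacking acrAB efflux pump and sulA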
[12] = probe aLefty1 binding on compound microarray – biochemical, small-molecule microarray, 635/667 nm fluorescence, primary screen (AID 1153); conditions: higher = more signal;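 further: score merges spot fluorescence with signal-to-noise ratio from the scanned slide images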
[13] = plasmodial surface anion channel blockers, osmotic lysis – cell-based, P. falciparum Indochina, OD700, 1 h, primary screen (AID 1154); conditions: P. falciparum Indochina infected RBC osmotic lysis, higher = more signal, called active from +8 up or from −8 down
[14] = plasmodial surface anion channel blockers, osmotic lysis – cell-based, P. falciparum Indochina, OD700, 2 h, primary screen (AID 1155);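 further: lysis reports solute entry through the parasite surface anion channel PSAC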; conditions: P. falciparum Indochina infected erythrocytes, higher = more signal, called active from +8 up or from −8 down
[15] = changes in parasitized red cell lysis, either direction – P. falciparum Indochina, OD700, 3 h, PSAC antagonist project, primary screen (AID 1156); conditions: P. falciparum-infected erythrocytes, osmotic lysis, higher = more signal, called active from +8 up or from −8 down
[16] = plasmodial surface anion channel blockers, osmotic lysis – cell-based, P. falciparum Indochina, OD700, 18 h, primary screen (AID 1157); conditions: P. falciparum Indochina infected erythrocytes, osmotic lysis OD700, 18 h; higher = more signal, called active from +8 up or from −8 down
[17] = S6 kinase pathway phospho-S6 level changes – cell-based, A549, cytoblot, luminescence, serum-stimulated, primary screen (AID 1158); conditions: 5 h, higher = more signal;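 further: serum-stimulated A549 lung adenocarcinoma cells; signal is phosphorylated S6 detected by cytoblot immunostaining with HRP secondary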
[18] = target: NADPH oxidase 2 (Homo sapiens) (UniProt P04839); experiment: compounds shifting NOX2 Amplex Red fluorescence – cell-based, HEK293-NOX2, PMA-stimulated, NOX inhibitor project, primary screen (AID 1159); conditions: 45 min, higher = more signal, called active from +8 up or from −8 down; further: test concentration not given here
NADPH oxidase 2 (Homo sapiens), sequence (P04839 whole entry, looked up): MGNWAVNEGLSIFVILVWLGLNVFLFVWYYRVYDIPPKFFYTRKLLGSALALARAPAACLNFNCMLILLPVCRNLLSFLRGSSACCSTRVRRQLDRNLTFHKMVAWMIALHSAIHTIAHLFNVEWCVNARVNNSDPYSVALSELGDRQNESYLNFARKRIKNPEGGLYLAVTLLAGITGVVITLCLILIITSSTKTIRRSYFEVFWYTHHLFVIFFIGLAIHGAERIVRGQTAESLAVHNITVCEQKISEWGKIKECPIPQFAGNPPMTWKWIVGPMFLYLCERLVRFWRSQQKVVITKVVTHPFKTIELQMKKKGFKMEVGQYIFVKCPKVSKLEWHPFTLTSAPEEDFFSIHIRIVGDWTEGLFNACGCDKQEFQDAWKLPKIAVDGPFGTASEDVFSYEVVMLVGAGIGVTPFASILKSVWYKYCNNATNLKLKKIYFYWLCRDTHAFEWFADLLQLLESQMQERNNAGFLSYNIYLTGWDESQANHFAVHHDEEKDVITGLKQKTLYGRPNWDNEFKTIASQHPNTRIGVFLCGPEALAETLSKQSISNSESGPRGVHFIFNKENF

[19] = target: NADPH oxidase 4 (Homo sapiens) (UniProt Q9NPH5); experiment: compounds shifting NOX4 Amplex Red fluorescence – cell-based, HEK293-NOX4, tetracycline-induced, NOX inhibitor project, primary screen (AID 1160); conditions: HEK293-NOX4, Amplex Red H2O2 fluorescence, 45 min; higher = more signal, called active from +8 up or from −8 down
NADPH oxidase 4 (Homo sapiens), sequence (Q9NPH5 whole entry, looked up): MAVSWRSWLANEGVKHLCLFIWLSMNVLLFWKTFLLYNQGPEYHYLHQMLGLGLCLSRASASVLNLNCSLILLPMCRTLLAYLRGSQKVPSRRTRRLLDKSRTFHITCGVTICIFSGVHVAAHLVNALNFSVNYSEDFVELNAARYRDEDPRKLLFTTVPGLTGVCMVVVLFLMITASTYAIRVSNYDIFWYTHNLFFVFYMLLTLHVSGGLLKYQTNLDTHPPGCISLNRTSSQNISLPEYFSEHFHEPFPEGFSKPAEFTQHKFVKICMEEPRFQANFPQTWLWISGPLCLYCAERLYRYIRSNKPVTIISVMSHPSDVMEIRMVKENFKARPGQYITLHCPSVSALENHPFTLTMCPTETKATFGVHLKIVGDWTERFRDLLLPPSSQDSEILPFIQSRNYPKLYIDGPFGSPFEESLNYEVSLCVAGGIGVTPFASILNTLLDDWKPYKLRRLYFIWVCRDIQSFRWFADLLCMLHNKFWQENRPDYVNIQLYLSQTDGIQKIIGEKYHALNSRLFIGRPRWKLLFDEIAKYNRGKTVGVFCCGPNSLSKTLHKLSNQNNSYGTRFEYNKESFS

[20] = target: NADPH oxidase 5 (Homo sapiens) (UniProt Q96PH1); experiment: compounds shifting NOX5 Amplex Red fluorescence – cell-based, HEK293-NOX5, NOX inhibitor project, primary screen (AID 1161); conditions: HEK293-NOX5, ionomycin, 45 min, higher = more signal
NADPH oxidase 5 (Homo sapiens), sequence (Q96PH1 whole entry, looked up): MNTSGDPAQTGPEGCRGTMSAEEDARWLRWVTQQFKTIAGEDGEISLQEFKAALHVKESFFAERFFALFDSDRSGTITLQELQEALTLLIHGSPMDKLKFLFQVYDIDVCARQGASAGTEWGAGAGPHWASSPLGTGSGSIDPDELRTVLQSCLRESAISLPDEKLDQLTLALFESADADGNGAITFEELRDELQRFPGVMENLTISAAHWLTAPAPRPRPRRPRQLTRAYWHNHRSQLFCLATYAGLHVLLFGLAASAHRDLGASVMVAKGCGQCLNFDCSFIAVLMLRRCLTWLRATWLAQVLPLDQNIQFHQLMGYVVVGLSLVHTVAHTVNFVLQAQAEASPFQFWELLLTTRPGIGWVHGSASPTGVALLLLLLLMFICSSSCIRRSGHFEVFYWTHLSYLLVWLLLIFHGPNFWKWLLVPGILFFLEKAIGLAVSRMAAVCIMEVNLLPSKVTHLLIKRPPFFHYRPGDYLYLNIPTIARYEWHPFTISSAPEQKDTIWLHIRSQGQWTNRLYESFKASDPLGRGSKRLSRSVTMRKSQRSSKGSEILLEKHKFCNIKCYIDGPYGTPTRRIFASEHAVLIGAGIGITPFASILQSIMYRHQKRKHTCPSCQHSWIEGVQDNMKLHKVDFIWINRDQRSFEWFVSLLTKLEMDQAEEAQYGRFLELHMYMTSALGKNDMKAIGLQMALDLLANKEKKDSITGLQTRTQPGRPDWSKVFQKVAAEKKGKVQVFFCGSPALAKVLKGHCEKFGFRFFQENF

SMILES: CCOC(=O)CCN1C(=O)[C@H]2[C@H]3[C@H](O)[C@H](O)CC(=NOC[C@@H](O)COCc4ccco4)[C@@H]3CC[C@H]2C1=O
- composite z-score [1]: -0.0579
- z-score [2]: -0.632 (inactive)
- z-score [3]: -0.35 (inactive)
- z-score [4]: 0.251 (inactive)
- z-score [5]: 0.069 (inactive)
- composite z-score [6]: 0.663
- composite z-score [7]: -0.197
- composite z-score [8]: 0.584
- composite z-score [9]: -0.0032
- composite z-score [10]: -0.825
- z-score [11]: 0.401 (inactive)
- composite z-score [12]: 0.0861
- z-score [13]: 3.93 (inactive)
- z-score [14]: 0.63 (inactive)
- z-score [15]: -0.403 (inactive)
- z-score [16]: 0.403 (inactive)
- z-score [17]: -0.426
- z-score [18]: 0.48 (inactive)
- z-score [19]: 0.771 (inactive)
- z-score [20]: 0.6

SMILES: COC(=O)[C@H](C)NC(=O)[C@@H](C)CO
- composite z-score [1]: 0.174
- z-score [2]: -0.76 (inactive)
- z-score [3]: 0.06 (inactive)
- z-score [4]: -0.432 (inactive)
- z-score [5]: 0.17 (inactive)
- composite z-score [6]: 0.733
- composite z-score [7]: -0.0313
- composite z-score [8]: 0.927
- composite z-score [9]: 0.461
- composite z-score [10]: 0.575
- z-score [11]: -0.534 (inactive)
- composite z-score [12]: 0.138
- z-score [13]: 0.295 (inactive)
- z-score [14]: 0.451 (inactive)
- z-score [15]: 0.372 (inactive)
- z-score [16]: 0.665 (inactive)
- z-score [17]: 0.656
- z-score [18]: -0.371 (inactive)
- z-score [19]: -0.71 (inactive)
- z-score [20]: 0.468

SMILES: CC(=O)OC[C@H]1O[C@H](CCON=C[C@@H](C)[C@H](OCc2ccccc2)C(C)C)C=C[C@@H]1OC(C)=O
- composite z-score [1]: -0.0629
- z-score [2]: -0.305 (inactive)
- z-score [3]: 0.0966 (inactive)
- z-score [4]: 1.16 (inactive)
- z-score [5]: 0.598 (inactive)
- composite z-score [6]: 0.133
- composite z-score [7]: -0.199
- composite z-score [8]: 0.658
- composite z-score [9]: 0.284
- composite z-score [10]: 0.372
- z-score [11]: -2.02 (inactive)
- composite z-score [12]: -0.313
- z-score [13]: 1.25 (inactive)
- z-score [14]: 0.412 (inactive)
- z-score [15]: 1.01 (inactive)
- z-score [16]: 0.367 (inactive)
- z-score [17]: -0.297
- z-score [18]: -0.953 (inactive)
- z-score [19]: -0.218 (inactive)
- z-score [20]: -2.17

SMILES: CCN1C(=O)[C@H]2[C@H]3[C@H](O)C=CC(=O)[C@@H]3CC[C@H]2C1=O
- composite z-score [1]: 0.213
- z-score [2]: 0.148 (inactive)
- z-score [3]: 0.465 (inactive)
- z-score [4]: 0.342 (inactive)
- z-score [5]: 0.069 (inactive)
- composite z-score [6]: 0.232
- composite z-score [7]: -0.0759
- composite z-score [8]: 0.0994
- composite z-score [9]: 0.546
- composite z-score [10]: 0.62
- z-score [11]: -0.474 (inactive)
- composite z-score [12]: -0.265
- z-score [13]: -0.441 (inactive)
- z-score [14]: -0.343 (inactive)
- z-score [15]: -0.795 (inactive)
- z-score [16]: -0.21 (inactive)
- z-score [17]: 0.176
- z-score [18]: 0.0244 (inactive)
- z-score [19]: -0.0152 (inactive)
- z-score [20]: -0.204

SMILES: COCCOC(=O)N1C(=O)[C@@]2(c3cc(C#CCNC(N)=O)ccc31)[C@H](c1ccccc1OCCO)N1[C@H](c3ccccc3)[C@H](c3ccccc3)OC(=O)[C@H]1[C@@H]2C(=O)N1CCN(c2ncccn2)CC1
- composite z-score [1]: 0.734
- z-score [2]: -1.96 (inactive)
- z-score [3]: -0.897 (inactive)
- z-score [4]: -0.465 (inactive)
- z-score [5]: 2.16 (inactive)
- composite z-score [6]: 0.29
- composite z-score [7]: 0.0497
- composite z-score [8]: 0.303
- composite z-score [9]: 0.923
- composite z-score [10]: 0.966
- z-score [11]: 0.981 (inactive)
- composite z-score [12]: 0.15
- z-score [13]: 2.11 (inactive)
- z-score [14]: -0.313 (inactive)
- z-score [15]: 0.793 (inactive)
- z-score [16]: -2.06 (inactive)
- z-score [17]: 2.82
- z-score [18]: 1.63 (inactive)
- z-score [19]: 1.09 (inactive)
- z-score [20]: -0.814

SMILES: COc1ccc(-c2ccc3c(n2)CCCN3CC(O)CN2CCCc3nc(C)c(C)cc32)cc1 (stereo not given)
- composite z-score [1]: 0.268
- z-score [2]: -0.154 (inactive)
- z-score [3]: -0.0522 (inactive)
- z-score [4]: -0.0779 (inactive)
- z-score [5]: 0.536 (inactive)
- composite z-score [6]: 1.52
- composite z-score [7]: 0.276
- composite z-score [8]: 0.785
- composite z-score [9]: 1.15
- composite z-score [10]: 1.19
- z-score [11]: 0.125 (inactive)
- composite z-score [12]: 0.864
- z-score [13]: 5.76 (inactive)
- z-score [14]: 0.894 (inactive)
- z-score [15]: 0.661 (inactive)
- z-score [16]: 0.0758 (inactive)
- z-score [17]: -0.0509
- z-score [18]: 1.05 (inactive)
- z-score [19]: -0.305 (inactive)
- z-score [20]: -1.35

SMILES: COC(=O)[C@@H]1CC[C@H](C)[C@@H](c2ccc(C)cc2)N1C(=O)c1ccc(C=NOC(C)CN2CCCCc3nc(C)c(C)cc32)cc1 (stereo not given in full)
- composite z-score [1]: 0.595
- z-score [2]: -3.62 (inactive)
- z-score [3]: -0.356 (inactive)
- z-score [4]: 1.81 (inactive)
- z-score [5]: 1 (inactive)
- composite z-score [6]: 0.48
- composite z-score [7]: -0.0791
- composite z-score [8]: -0.269
- composite z-score [9]: -0.332
- composite z-score [10]: 0.328
- z-score [11]: 0.173 (inactive)
- composite z-score [12]: -0.0449
- z-score [13]: 1.21 (inactive)
- z-score [14]: 0.369 (inactive)
- z-score [15]: 1.03 (inactive)
- z-score [16]: 0.367 (inactive)
- z-score [17]: -0.122
- z-score [18]: -0.202 (inactive)
- z-score [19]: -1.62 (inactive)
- z-score [20]: 0.64

SMILES: O=C1C[C@@H](O)[C@@H](O)[C@@H]2[C@@H]3C(=O)N(Cc4ccc5c(c4)OCO5)C(=O)[C@@H]3CC[C@@H]12
- composite z-score [1]: 0.0765
- z-score [2]: 0.136 (inactive)
- z-score [3]: 0.00816 (inactive)
- z-score [4]: -0.116 (inactive)
- z-score [5]: 0.0785 (inactive)
- composite z-score [6]: -0.282
- composite z-score [7]: -0.149
- composite z-score [8]: 0.622
- composite z-score [9]: 0.407
- composite z-score [10]: 0.698
- z-score [11]: 0.306 (inactive)
- composite z-score [12]: -0.103
- z-score [13]: 4.63 (inactive)
- z-score [14]: 0.632 (inactive)
- z-score [15]: 0.311 (inactive)
- z-score [16]: 0.182 (inactive)
- z-score [17]: -0.352
- z-score [18]: 0.323 (inactive)
- z-score [19]: -0.209 (inactive)
- z-score [20]: -0.246

SMILES: c1ccc(C2NCCc3c2[nH]c2ccccc32)cc1 (stereo not given)
- composite z-score [1]: -0.18
- z-score [2]: -0.92 (inactive)
- z-score [3]: -0.0191 (inactive)
- z-score [4]: -0.253 (inactive)
- z-score [5]: -1.11 (inactive)
- composite z-score [6]: -0.26
- composite z-score [7]: -0.101
- composite z-score [8]: 0.586
- composite z-score [9]: 0.462
- composite z-score [10]: -0.12
- z-score [11]: -1.78 (inactive)
- composite z-score [12]: 0.155
- z-score [13]: 1.07 (inactive)
- z-score [14]: 0.709 (inactive)
- z-score [15]: 0.806 (inactive)
- z-score [16]: -0.0204 (inactive)
- z-score [17]: -0.513
- z-score [18]: 0.943 (inactive)
- z-score [19]: -0.561 (inactive)
- z-score [20]: 1.23
